Assay results published in PubChem BioAssay (NCI).
The panel holds about 79,000 compounds, 15% with a hit somewhere; the sample as a whole holds those more often. Values without a mark were called inactive. Activity calls are given as the source filed them. Rule as the data show it: active = growth inhibition above about 70%; inactive = the rest.

Tests used:
[1] = NCI Yeast Anticancer Drug Screen. Data for the rad50 strain (AID 155);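 also: 0% = growth of vehicle-only cultures of the same strain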; conditions: S. cerevisiae rad50 strain growth inhibition, active compounds read high
Procedure, shortened: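 Compounds were tested on a yeast strain with an engineered DNA damage repair alteration; the reported value is growth inhibition normalised to vehicle treatment.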

[2] = NCI Yeast Anticancer Drug Screen. Data for the mec2-1 strain (AID 157); conditions: S. cerevisiae mec2-1 strain, active compounds read high
Procedure, shortened: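 Cells of the genetically defined mec2-1 yeast strain are incubated with test compound. Inhibition of growth is calculated against vehicle-treated controls.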

[3] = NCI Yeast Anticancer Drug Screen. Data for the sgs1 mgt1 strain (AID 161);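 also: 0% = growth of cultures given vehicle only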; conditions: S. cerevisiae sgs1 mgt1 strain, active compounds read high
Procedure, shortened: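 Test agents were incubated with a DNA-repair-mutant yeast strain. Growth was then read and compared against vehicle-treated controls.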

[4] = NCI Yeast Anticancer Drug Screen. Data for the cln2 rad14 strain (AID 165);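 also: 0% = growth equal to vehicle treated cultures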; conditions: S. cerevisiae cln2 rad14 strain, active compounds read high
Procedure, shortened: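 The screen exposed genetically defined yeast (cln2 rad14) to test compounds and scored growth inhibition relative to vehicle-treated controls.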

[5] = NCI Yeast Anticancer Drug Screen. Data for the bub3 strain (AID 167); conditions: S. cerevisiae bub3 mutant strain, active compounds read high
Procedure, shortened: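 Growth of a checkpoint-deficient yeast mutant is measured after compound exposure. Values represent inhibition relative to vehicle.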

[6] = NCI Yeast Anticancer Drug Screen. Data for the mlh1 rad18 strain (AID 175); conditions: S. cerevisiae mlh1 rad18 strain growth inhibition, active compounds read high
Procedure, shortened: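 Compound-treated yeast growth, normalised to vehicle controls. Strain bears defined DNA repair mutations.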

[7] = at 5.0 µM (retest, dose inferred, filed as 0.5)
[8] = at 50.0 µM (retest, dose inferred, filed as 5.0)

Structure (SMILES)	growth inhibition [1, 7]	growth inhibition [1, 8]	growth inhibition ([1]; at 50.0 µM)	growth inhibition [2, 7]	growth inhibition [2, 8]	growth inhibition ([2]; at 50.0 µM)	growth inhibition [3, 7]	growth inhibition [3, 8]	growth inhibition ([3]; at 50.0 µM)	growth inhibition [4, 7]	growth inhibition [4, 8]	growth inhibition ([4]; at 50.0 µM)	growth inhibition [5, 7]	growth inhibition [5, 8]	growth inhibition ([5]; at 50.0 µM)	growth inhibition [6, 7]	growth inhibition [6, 8]	growth inhibition ([6]; at 50.0 µM)
O=C(/C(=C/c1ccc(Cl)cc1)c1ccccc1)c1ccc(O)cc1	94% (active)	94% (active)	95.8% (active)	64%	97% (active)	95.5% (active)	94% (active)	94% (active)	96.5% (active)	53%	92% (active)	92.5% (active)	89% (active)	95% (active)	97.3% (active)	96% (active)	95% (active)	97% (active)
COC1=CC(=O)c2c(ccc3ncnc(N)c23)C1=O	20%	73% (active)	22%	15%	15%	3.35%	14%	28%	-6%	18%	32%	24.9%	19%	-11%	17.5%	13%	59%	-4.3%
O=C1c2ccccc2CCC1C(O)(C(F)(F)F)C(F)(F)F (stereo not given)	19%	13%	-5.3%	16%	7%	-3.6%	22%	7%	-35.8%	4%	11%	10.9%	-12%	1%	31.6%	22%	20%	-11.3%
CCOC(=O)C(NC(C)=O)[CH](c1ccccc1)[Sn]([c]1ccccc1)([c]1ccccc1)[c]1ccccc1 (stereo not given)	3%	92% (active)	94.4% (active)	-7%	96% (active)	97.5% (active)	-10%	95% (active)	99.1% (active)	-19%	92% (active)	94% (active)	-13%	96% (active)	96.2% (active)	2%	95% (active)	96.7% (active)
COc1ccc(/C=C2/C(=O)NC3SC=C(c4cccc([N+](=O)[O-])c4)N23)cc1 (stereo not given)	8%	6%	33%	0%	2%	10.9%	-4%	-1%	32.6%	34%	-23%	11.4%	21%	13%	62.9%	5%	23%	29.7%
C=CCc1cc(Cl)ccc1O	1%	51%	37.6%	-2%	27%	79% (active)	1%	40%	83.5% (active)	1%	14%	61.2%	0%	19%	38.7%	1%	51%	36.4%
CC(=O)N(C(C)=O)C1=C2c3ccccc3N(S(=O)(=O)c3ccccc3)C2n2c(=O)n(-c3ccccc3)c(=O)n2C1 (stereo not given)	11%	64%	69.9%	-5%	46%	46.8%	-1%	66%	75.7% (active)	-26%	61%	63.7%	0%	56%	58.6%	-10%	35%	55.7%
CSc1nc(NC2OC(CO)C(O)C(O)C2O)c(Cl)c(=O)[nH]1 (stereo not given)	-1%	-1%	42.1%	0%	-1%	4.45%	-2%	0%	12.4%	1%	-2%	-3.85%	-1%	4%	-1.4%	2%	-1%	1.05%
O=[N+]([O-])c1ccccc1C(c1ccc2ccccc2c1O)N1CCOCC1 (stereo not given)	99% (active)	95% (active)	97.5% (active)	100% (active)	97% (active)	97.8% (active)	99% (active)	98% (active)	94.8% (active)	78% (active)	96% (active)	97% (active)	99% (active)	97% (active)	95.8% (active)	98% (active)	97% (active)	95.4% (active)
O=C1c2ccc3ccccc3c2CCC1[n+]1ccc2ccccc2c1 (stereo not given)	1%	57%	53.4%	11%	76% (active)	77.3% (active)	7%	79% (active)	70.7% (active)	-5%	29%	83.6% (active)	-4%	63%	71% (active)	15%	85% (active)	69.5%
